In PubChem BioAssay (EPA / NIEHS) one finds outcome and AC50 data, which are given here for four compounds.

Inconclusive results are not listed. The source made the active and inactive calls. Rule for the calls, unless noted: active = hit-call score of the fitted dose curve at least 0.9, where 1 is the maximum; inactive = score below 0.9.

A short description of experiment [1]: ATG_PBREM_CIS: Attagene CIS-FACTORIAL HepG2 Assay for human Phenobarbital-responsive Enhancer Module (PBREM) (AID 2282955). Conditions: HepG2 PBREM cis-reporter, Attagene multiplexed transcription; actives raise or lower the signal. In outline: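 HepG2 cells transiently transfected with multiple cis-regulated reporter transcription units; endogenous factor activity at the PBREM element measured as reporter mRNA 24 h after dosing, via RT-PCR and capillary electrophoresis of fluorescent fragments; bidirectional fitting versus DMSO.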

The target in experiment [2] is Paired box protein Pax-6 (Homo sapiens) (UniProt P26367). Nature of the experiment: ATG_Pax6_CIS: Attagene CIS-FACTORIAL HepG2 Assay for human Paired Box 6 (PAX6) (AID 2282956). The note with it: HepG2 CIS-FACTORIAL PAX6 reporter transcription, RNA readout; actives raise or lower the signal. In outline: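 Values derive from bidirectional curve fitting of reporter mRNA signal relative to DMSO. HepG2 cells bearing transfected cis-regulated MRTUs were exposed for 24 h; transcripts were read by RT-PCR and capillary electrophoresis.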

Experiment [3] can be described thus: ATG_PPRE_CIS: Attagene CIS-FACTORIAL HepG2 Assay for human Peroxisome Proliferator-activated Response Element (PPRE) (AID 2282958). The note with it: HepG2 PPRE cis-element reporter, Attagene transcription factor profiling; actives raise or lower the signal. In outline:
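HepG2 cells transiently transfected with multiplexed cis-element reporter units measure endogenous transcription factor activity. After 24 h compound exposure, reporter mRNA is quantified by RT-PCR, 6-FAM labeling, HpaI digestion and capillary electrophoresis; bidirectional fits are made against DMSO baseline.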

Experiment [4] can be described thus: ATG_RORE_CIS: Attagene CIS-FACTORIAL HepG2 Assay for human RAR-related Orphan Receptor Element (RORE) (AID 2282959). Conditions: HepG2 Attagene cis-factorial RORE reporter, mRNA; actives raise or lower the signal. A digest of the protocol: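 HepG2 cells transiently transfected with multiple cis-element reporter transcription units, exposed to chemical for 24 h. Reporter mRNA quantified by RT-PCR, 6-FAM primer-extension labeling, HpaI digestion and capillary electrophoresis; bidirectional fit versus DMSO baseline.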

Experiment [5] is described as follows: ATG_Sox_CIS: Attagene CIS-FACTORIAL HepG2 Assay for human SRY-box transcription factor (SOX) (AID 2282960). Conditions: HepG2 Attagene cis-factorial SOX reporter, mRNA; actives raise or lower the signal. A digest of the protocol: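 HepG2 cells transiently transfected with cis-element-driven multiple reporter transcription units, dosed 24 h; reporter mRNA measured by RT-PCR, FAM labelling, HpaI digestion and capillary electrophoresis. Bidirectional fit versus DMSO baseline.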

The target of experiment [6] is Transcription factor Sp1 (Homo sapiens) (UniProt P08047). Nature of the experiment: ATG_Sp1_CIS: Attagene CIS-FACTORIAL HepG2 Assay for human Specificity Protein 1 (Sp1) (AID 2282961). The note with it: HepG2 Sp1 cis-reporter transcription, actives raise or lower the signal. In outline: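 HepG2 cells transiently transfected with multiple reporter transcription units driven by cis-regulatory elements; Sp1-responsive reporter mRNA measured 24 h after dosing by RT-PCR and capillary electrophoresis fluorescence, fitted bidirectionally against DMSO baseline.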

The nature of experiment [7]: ATG_SREBP_CIS: Attagene CIS-FACTORIAL HepG2 Assay for human Sterol Regulatory Element Binding (SREBP) (AID 2282962). Conditions: HepG2 Attagene cis-factorial SREBP reporter, mRNA; actives raise or lower the signal. In outline:
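Values derive from bidirectional curve fitting with DMSO as baseline. The underlying measurement is reporter mRNA from cis-element-regulated units in transiently transfected HepG2, quantified by RT-PCR and capillary electrophoresis after 24 h exposure.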

The target in experiment [8] is Signal transducer and activator of transcription 3 (Homo sapiens) (UniProt P40763). Briefly: ATG_STAT3_CIS: Attagene CIS-FACTORIAL HepG2 Assay for human Signal Transducer and Activator of Transcription 3 (STAT3) (AID 2282963). Conditions: HepG2, Attagene cis-factorial STAT3 reporter transcription; actives raise or lower the signal. A digest of the protocol:
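Readout is reporter transcript quantified by RT-PCR and capillary electrophoresis, with 6-FAM primer extension and HpaI digestion. Total RNA is taken 24 h after dosing transiently transfected HepG2 carrying cis-regulated reporter units. Bidirectional fit against DMSO.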

Experiment [9] can be described thus: ATG_TA_CIS: Attagene CIS-FACTORIAL HepG2 Assay for human TA Basal Promoter (AID 2282964). The note with it: HepG2 Attagene CIS-factorial TA basal promoter reporter; actives raise or lower the signal. In outline:
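HepG2 cells transiently transfected with multiple reporter units under cis promoter elements, reporting endogenous transcription factor activity; this endpoint tracks the TA basal promoter as background control. Reporter mRNA after 24 h dosing measured by RT-PCR/capillary electrophoresis; bidirectional fits versus DMSO.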

Experiment [10] in a line: ATG_TCF_b_cat_CIS: Attagene CIS-FACTORIAL HepG2 Assay for human T-Cell-Factor with beta-catenin (TCF/b-cat) (AID 2282965). The note with it: HepG2 TCF/beta-catenin cis-reporter transcription, actives raise or lower the signal. A digest of the protocol:
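Endogenous transcription factor activity is captured through cis-promoter reporter constructs transiently introduced into human HepG2 liver cells. Induced reporter mRNA is measured after 24 h and fitted bidirectionally relative to DMSO.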

The nature of experiment [11]: ATG_TAL_CIS: Attagene CIS-FACTORIAL HepG2 Assay for human TAL Basal Promoter (AID 2282966).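 Note: background control endpoint measuring basal TAL promoter reporter mRNA not a specific factor.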 The note with it: HepG2 Attagene cis-factorial TAL promoter reporter; actives raise or lower the signal. A digest of the protocol: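 Human hepatoma HepG2 cells, transfected with promoter-regulated reporter units, were treated 24 h. Reporter transcript levels, measured through RT-PCR and capillary electrophoresis, were fitted for gain or loss relative to DMSO.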

Experiment [12] can be described thus: ATG_TGFb_CIS: Attagene CIS-FACTORIAL HepG2 Assay for human Transforming Growth Factor (TGF) (AID 2282967). Conditions: HepG2 Attagene CIS TGFb reporter, mRNA transcription; actives raise or lower the signal. In outline:
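HepG2 cells transiently transfected with cis-promoter-driven multiple reporter units measure endogenous TF activity; reporter mRNA quantified at 24 h by RT-PCR, FAM labeling, HpaI digestion and capillary electrophoresis. Bidirectional fit vs DMSO.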

A short description of experiment [13]: ATG_VDRE_CIS: Attagene CIS-FACTORIAL HepG2 Assay for human Vitamin D Receptor Element (VDRE) (AID 2282968). Conditions: HepG2 VDRE cis-reporter transcription, actives raise or lower the signal. A digest of the protocol: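 Readout is VDRE-driven reporter mRNA reflecting endogenous factor activity in human HepG2 cells, sampled 24 h post-dose. Quantification used labelled RT-PCR products separated by capillary electrophoresis; bidirectional analysis relative to DMSO.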

Experiment [14] has as its target Nuclear receptor subfamily 1 group I member 3 (Homo sapiens) (UniProt Q14994). Nature of the experiment: ATG_CAR_TRANS: Attagene TRANS-FACTORIAL HepG2 Assay for human Constitutive Androstane Receptor (CAR) (AID 2282969; active = hit-call score of the fitted dose curve at least 0.9, where 1 is the maximum;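 note: activators raise reporter mRNA above DMSO so AC50 marks induction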). The note with it: HepG2 Attagene TRANS-FACTORIAL CAR reporter. A digest of the protocol: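 Signal is reporter mRNA induction relative to DMSO, measured 24 h after dosing by RT-PCR with fluorescent primer extension and capillary electrophoresis. Human HepG2 liver cells carried transiently transfected chimeric NR-Gal4/GAL4-UAS reporter constructs.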

The target in experiment [15] is Estrogen receptor (Homo sapiens) (UniProt P03372). Nature of the experiment: ATG_ERa_TRANS: Attagene TRANS-FACTORIAL HepG2 Assay for human Estrogen Receptor alpha (ERa) (AID 2282970; active = hit-call score of the fitted dose curve at least 0.9, where 1 is the maximum). The note with it: HepG2 Attagene TRANS ERa GAL4 reporter, mRNA. In outline: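 Signal derives from fluorescence of labelled reporter PCR fragments separated by capillary electrophoresis. HepG2 cells transiently carrying multiple GAL4-UAS reporter units were treated 24 hours, and induction above DMSO baseline was fitted as activity.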

Experiment [16] addresses X-box-binding protein 1 (Homo sapiens) (UniProt P17861). Nature of the experiment: ATG_Xbp1_CIS: Attagene CIS-FACTORIAL HepG2 Assay for human X-box Binding Protein 1 (XBP1) (AID 2282972). The note with it: HepG2 XBP1 cis-element reporter, Attagene multiplex; actives raise or lower the signal. In outline: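 Human hepatoma HepG2, cis-element reporter system, 24 h treatment; mRNA quantified by RT-PCR/CE fluorescence; fit relative to DMSO.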

A short description of experiment [17]: ATG_GAL4_TRANS: Attagene TRANS-FACTORIAL HepG2 Assay for GAL4 (Internal Marker) (AID 2282976; active = hit-call score of the fitted dose curve at least 0.9, where 1 is the maximum). The note with it: HepG2 Attagene TRANS GAL4 internal marker reporter. A digest of the protocol: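 Liver HepG2 line bearing multiplexed GAL4-UAS reporter constructs; 24 h chemical treatment. Transcripts were quantified as fluorescent fragments on capillary electrophoresis after RT-PCR and HpaI cut, with activity fitted upward from DMSO.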

Experiment [18] can be described thus: ATG_M_19_TRANS: Attagene TRANS-FACTORIAL HepG2 Assay for M19 Transcription Factor (Internal Marker) (AID 2282974; active = hit-call score of the fitted dose curve at least 0.9, where 1 is the maximum). The note with it: HepG2 Attagene TRANS-FACTORIAL M19 internal marker reporter. In outline:
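HepG2 cells transiently transfected with multiple GAL4-UAS reporter transcription units were exposed to chemicals for 24 h. Reporter mRNA was read by RT-PCR, 6-FAM primer extension, HpaI digestion and capillary electrophoresis; gain of signal fitted relative to DMSO.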

For experiment [19], the target named is Steroid hormone receptor ERR1 (Homo sapiens) (UniProt P11474). Briefly: ATG_ERRa_TRANS: Attagene TRANS-FACTORIAL HepG2 Assay for human Estrogen-Related Receptor alpha (ERRa) (AID 2282971; active = hit-call score of the fitted dose curve at least 0.9, where 1 is the maximum). The note with it: HepG2 Attagene TRANS reporter, ERRa transactivation. A digest of the protocol:
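Signal gain relative to DMSO for an ERRa-Gal4 chimeric receptor, read as reporter mRNA by RT-PCR/capillary electrophoresis. Human HepG2 liver cells, transient multiplex reporter transfection, 24 h chemical exposure.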

Experiment [20] in a line: ATG_PXRE_CIS: Attagene CIS-FACTORIAL HepG2 Assay for human Pregnane X Receptor Element (PXRE) (AID 2282957). The note with it: HepG2 Attagene CIS-FACTORIAL PXRE reporter, mRNA; actives raise or lower the signal. A digest of the protocol: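 Bidirectional activity, baselined to DMSO, derived from reporter mRNA fluorescence (RT-PCR plus capillary electrophoresis) in HepG2 cells bearing cis-promoter reporter units, 24 h exposure.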

Paired box protein Pax-6 (Homo sapiens), sequence (P26367 whole entry, looked up): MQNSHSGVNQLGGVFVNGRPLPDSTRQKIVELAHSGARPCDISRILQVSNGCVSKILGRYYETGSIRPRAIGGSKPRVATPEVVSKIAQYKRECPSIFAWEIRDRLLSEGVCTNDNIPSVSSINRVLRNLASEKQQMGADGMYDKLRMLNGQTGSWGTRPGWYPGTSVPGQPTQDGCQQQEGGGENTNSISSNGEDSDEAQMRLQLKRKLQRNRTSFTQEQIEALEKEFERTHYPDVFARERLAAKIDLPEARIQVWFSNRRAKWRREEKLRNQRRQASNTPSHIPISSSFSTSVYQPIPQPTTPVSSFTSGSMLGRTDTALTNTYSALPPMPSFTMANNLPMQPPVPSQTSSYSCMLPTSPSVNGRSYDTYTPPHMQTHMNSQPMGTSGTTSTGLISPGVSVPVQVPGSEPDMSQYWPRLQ
Estrogen receptor (Homo sapiens), sequence (P03372 whole entry, looked up, the tested form may be a part): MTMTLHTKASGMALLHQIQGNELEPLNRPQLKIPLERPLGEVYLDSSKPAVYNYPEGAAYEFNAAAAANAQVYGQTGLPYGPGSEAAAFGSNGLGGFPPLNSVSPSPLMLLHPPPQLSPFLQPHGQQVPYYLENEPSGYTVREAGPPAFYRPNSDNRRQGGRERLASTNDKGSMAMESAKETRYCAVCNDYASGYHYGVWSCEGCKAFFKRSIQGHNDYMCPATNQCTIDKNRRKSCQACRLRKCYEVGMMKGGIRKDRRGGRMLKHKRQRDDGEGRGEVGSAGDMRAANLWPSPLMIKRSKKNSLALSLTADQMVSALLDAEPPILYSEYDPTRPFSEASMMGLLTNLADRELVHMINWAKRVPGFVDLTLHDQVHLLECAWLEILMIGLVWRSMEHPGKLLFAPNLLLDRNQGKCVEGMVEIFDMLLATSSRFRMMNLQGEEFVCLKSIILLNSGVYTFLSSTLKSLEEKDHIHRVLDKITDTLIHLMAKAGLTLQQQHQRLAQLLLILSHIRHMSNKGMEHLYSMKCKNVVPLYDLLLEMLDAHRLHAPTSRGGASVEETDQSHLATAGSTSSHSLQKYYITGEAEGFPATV
Transcription factor Sp1 (Homo sapiens), sequence (P08047 whole entry, looked up): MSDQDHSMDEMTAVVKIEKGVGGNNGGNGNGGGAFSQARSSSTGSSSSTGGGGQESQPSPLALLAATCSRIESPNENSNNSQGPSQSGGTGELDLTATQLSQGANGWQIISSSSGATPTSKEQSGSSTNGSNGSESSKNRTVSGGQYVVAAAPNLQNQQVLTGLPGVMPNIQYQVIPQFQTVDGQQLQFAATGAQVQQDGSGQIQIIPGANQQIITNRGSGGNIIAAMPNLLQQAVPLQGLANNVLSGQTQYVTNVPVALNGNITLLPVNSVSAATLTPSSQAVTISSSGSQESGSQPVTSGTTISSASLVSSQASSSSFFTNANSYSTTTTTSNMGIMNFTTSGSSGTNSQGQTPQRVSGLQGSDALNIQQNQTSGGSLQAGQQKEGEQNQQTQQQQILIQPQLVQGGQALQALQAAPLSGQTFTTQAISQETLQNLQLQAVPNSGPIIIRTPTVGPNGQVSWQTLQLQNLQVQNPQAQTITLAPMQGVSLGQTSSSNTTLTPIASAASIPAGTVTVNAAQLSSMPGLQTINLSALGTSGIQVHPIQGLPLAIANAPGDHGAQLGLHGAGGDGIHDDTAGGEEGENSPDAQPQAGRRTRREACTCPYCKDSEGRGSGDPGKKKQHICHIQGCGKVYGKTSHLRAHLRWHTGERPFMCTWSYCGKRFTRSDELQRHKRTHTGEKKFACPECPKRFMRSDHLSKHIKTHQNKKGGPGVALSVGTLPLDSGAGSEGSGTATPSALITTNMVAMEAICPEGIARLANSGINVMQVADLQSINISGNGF
Signal transducer and activator of transcription 3 (Homo sapiens), sequence (P40763 whole entry, looked up): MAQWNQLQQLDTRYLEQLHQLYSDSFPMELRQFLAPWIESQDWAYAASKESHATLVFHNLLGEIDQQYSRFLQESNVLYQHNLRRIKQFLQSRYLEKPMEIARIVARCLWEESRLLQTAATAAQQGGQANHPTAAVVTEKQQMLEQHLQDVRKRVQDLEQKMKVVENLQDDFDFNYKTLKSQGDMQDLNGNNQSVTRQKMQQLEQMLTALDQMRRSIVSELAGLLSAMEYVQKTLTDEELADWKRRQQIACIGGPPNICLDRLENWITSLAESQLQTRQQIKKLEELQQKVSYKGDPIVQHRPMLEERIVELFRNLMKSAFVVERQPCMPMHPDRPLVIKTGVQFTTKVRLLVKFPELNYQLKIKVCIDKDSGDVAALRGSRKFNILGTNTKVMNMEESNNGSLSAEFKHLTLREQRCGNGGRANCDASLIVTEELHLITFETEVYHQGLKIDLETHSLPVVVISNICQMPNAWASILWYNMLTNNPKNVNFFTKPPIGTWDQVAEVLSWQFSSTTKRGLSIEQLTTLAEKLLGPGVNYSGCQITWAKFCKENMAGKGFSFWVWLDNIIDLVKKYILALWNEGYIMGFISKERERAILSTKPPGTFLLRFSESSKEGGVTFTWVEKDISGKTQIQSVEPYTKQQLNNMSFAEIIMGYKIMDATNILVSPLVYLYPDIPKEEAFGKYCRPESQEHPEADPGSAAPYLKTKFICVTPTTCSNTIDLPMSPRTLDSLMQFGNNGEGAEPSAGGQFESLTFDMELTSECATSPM
X-box-binding protein 1 (Homo sapiens), sequence (P17861 whole entry, looked up): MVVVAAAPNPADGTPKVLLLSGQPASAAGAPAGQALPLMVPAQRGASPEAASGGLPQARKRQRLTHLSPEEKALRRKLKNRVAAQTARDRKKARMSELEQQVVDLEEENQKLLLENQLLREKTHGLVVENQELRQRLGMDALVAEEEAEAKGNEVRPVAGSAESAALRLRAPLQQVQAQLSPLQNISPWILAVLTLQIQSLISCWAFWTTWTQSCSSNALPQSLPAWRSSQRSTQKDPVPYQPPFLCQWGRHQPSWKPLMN
Nuclear receptor subfamily 1 group I member 3 (Homo sapiens), sequence (Q14994 whole entry, looked up, the tested form may be a part): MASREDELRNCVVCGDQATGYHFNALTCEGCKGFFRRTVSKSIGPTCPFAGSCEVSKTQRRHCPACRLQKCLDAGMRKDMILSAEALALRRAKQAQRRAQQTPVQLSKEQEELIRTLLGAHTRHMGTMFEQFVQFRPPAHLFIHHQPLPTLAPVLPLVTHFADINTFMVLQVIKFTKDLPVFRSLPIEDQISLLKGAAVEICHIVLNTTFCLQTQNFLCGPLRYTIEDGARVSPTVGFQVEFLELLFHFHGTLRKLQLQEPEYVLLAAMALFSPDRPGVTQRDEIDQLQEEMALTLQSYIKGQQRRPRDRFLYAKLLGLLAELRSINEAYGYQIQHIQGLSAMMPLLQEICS
Steroid hormone receptor ERR1 (Homo sapiens), sequence (P11474 whole entry, looked up, the tested form may be a part): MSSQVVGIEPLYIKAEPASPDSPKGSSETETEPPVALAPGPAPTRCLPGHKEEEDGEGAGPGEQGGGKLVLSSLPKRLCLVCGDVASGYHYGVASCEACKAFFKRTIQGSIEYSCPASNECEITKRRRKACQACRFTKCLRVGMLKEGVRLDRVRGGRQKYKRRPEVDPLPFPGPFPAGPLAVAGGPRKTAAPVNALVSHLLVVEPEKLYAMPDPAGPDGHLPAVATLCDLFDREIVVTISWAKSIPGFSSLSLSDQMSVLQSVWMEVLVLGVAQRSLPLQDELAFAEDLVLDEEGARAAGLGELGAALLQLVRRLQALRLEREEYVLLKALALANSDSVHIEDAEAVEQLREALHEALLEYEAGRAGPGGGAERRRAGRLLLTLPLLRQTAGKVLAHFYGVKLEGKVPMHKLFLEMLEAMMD

For `CC(=O)c1ccc(O)cc1`, the outcome in experiment [1], in [2], in experiment [3], in experiment [4], in experiment [5] and in [6] was inactive. Moreover, the compound was classed as inactive in experiment [7], in [8], in [9], in experiment [10], in [11] and in experiment [12]. Also, the result in [13], in experiment [14], in [15], in experiment [16] and in experiment [17] was inactive.

`O=C(C=Cc1ccccc1)OCCCc1ccccc1`: the result in [1], in [2], in experiment [4], in [5], in experiment [6] and in [7] was inactive. Also, the compound was called inactive in experiment [8], in [9], in experiment [11], in experiment [12], in experiment [13] and in experiment [16]. The result in experiment [18] and in experiment [17] was inactive. The AC50 in experiment [15] was 15.3 µM (active).

In the case of `CC(=O)CC(C)(C)C1CCCCC1`, the result in [1], in experiment [2], in [3], in experiment [4], in [5] and in [6] was inactive. The compound was called inactive in [7], in experiment [9], in experiment [10], in [11], in [12] and in experiment [15]. Besides, the call in experiment [19], in [16], in experiment [18] and in [17] was inactive.

Turning to `CCCCCC1CCC(=O)O1` (centres undefined), the compound was classed as inactive in [2], in [20], in [3], in experiment [4], in [5] and in experiment [6]. Besides, the outcome in experiment [7], in experiment [8], in [9], in [10], in experiment [11] and in experiment [12] was inactive. The call in experiment [13], in experiment [16], in experiment [18] and in [17] was inactive.

By AC50 is commonly meant the midpoint of the concentration-response curve, whichever way the signal moves.
